Results: the supplement of paper PMC11732987, “Enantioselective OTUD7B fragment discovery through chemoproteomics screening and high-throughput optimisation” (Communications Chemistry, 2025)

What was measured:
Assay in all cases: log2 ratio of Biotin-Ahx-Ub-VS probe labelling (fragment/DMSO); higher = less target engagement (more negative = stronger competition), active = hit call of the paper (q ≤ 0.05, log2 ratio ≤ -1)
Conditions in all cases: compound concentration: 200 uM; treatment time: 3 h
[1] = target: USP16 (UniProt Q9Y5T5)
Sequence of USP16 (Q9Y5T5 whole entry, looked up, the tested form may be a part): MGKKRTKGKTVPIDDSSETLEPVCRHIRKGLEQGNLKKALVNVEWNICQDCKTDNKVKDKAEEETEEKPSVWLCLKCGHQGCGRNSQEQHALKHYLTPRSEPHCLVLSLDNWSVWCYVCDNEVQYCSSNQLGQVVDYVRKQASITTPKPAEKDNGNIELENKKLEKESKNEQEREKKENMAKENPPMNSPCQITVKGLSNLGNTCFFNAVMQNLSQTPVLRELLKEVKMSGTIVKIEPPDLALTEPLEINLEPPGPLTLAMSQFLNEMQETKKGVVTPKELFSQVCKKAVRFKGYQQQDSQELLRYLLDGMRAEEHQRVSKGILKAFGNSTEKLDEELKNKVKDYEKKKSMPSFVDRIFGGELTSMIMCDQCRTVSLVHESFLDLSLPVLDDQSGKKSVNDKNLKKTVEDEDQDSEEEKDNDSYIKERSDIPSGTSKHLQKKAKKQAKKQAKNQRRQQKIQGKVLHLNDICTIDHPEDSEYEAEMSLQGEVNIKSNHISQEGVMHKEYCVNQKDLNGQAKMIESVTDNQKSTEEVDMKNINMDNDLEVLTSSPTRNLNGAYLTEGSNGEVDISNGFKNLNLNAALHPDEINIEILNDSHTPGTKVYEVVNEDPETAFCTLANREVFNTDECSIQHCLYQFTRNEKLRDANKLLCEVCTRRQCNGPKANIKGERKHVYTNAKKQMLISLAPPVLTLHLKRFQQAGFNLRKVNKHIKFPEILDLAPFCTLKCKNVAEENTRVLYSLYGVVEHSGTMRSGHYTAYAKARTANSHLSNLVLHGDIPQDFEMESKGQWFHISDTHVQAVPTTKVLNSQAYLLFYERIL
Outline: (§1)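 Labelled DUBs were enriched with NeutrAvidin, digested with LysC and trypsin, and run by diaPASEF LC-MS/MS. The labelling used Biotin-Ahx-Ub-VS at 0.5 µM final for 1 h on HEK293T lysate (495 µg per sample) previously treated in triplicate with fragment at 200 µM or vehicle for 3 h. Values are average log2 fragment/vehicle ratios by unpaired t-test on global-median-normalised Spectronaut quantities of proteins with ≥2 unique peptides.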

[2] = target: T1, USP19 (UniProt O94966)
T1 sequence (whole entry): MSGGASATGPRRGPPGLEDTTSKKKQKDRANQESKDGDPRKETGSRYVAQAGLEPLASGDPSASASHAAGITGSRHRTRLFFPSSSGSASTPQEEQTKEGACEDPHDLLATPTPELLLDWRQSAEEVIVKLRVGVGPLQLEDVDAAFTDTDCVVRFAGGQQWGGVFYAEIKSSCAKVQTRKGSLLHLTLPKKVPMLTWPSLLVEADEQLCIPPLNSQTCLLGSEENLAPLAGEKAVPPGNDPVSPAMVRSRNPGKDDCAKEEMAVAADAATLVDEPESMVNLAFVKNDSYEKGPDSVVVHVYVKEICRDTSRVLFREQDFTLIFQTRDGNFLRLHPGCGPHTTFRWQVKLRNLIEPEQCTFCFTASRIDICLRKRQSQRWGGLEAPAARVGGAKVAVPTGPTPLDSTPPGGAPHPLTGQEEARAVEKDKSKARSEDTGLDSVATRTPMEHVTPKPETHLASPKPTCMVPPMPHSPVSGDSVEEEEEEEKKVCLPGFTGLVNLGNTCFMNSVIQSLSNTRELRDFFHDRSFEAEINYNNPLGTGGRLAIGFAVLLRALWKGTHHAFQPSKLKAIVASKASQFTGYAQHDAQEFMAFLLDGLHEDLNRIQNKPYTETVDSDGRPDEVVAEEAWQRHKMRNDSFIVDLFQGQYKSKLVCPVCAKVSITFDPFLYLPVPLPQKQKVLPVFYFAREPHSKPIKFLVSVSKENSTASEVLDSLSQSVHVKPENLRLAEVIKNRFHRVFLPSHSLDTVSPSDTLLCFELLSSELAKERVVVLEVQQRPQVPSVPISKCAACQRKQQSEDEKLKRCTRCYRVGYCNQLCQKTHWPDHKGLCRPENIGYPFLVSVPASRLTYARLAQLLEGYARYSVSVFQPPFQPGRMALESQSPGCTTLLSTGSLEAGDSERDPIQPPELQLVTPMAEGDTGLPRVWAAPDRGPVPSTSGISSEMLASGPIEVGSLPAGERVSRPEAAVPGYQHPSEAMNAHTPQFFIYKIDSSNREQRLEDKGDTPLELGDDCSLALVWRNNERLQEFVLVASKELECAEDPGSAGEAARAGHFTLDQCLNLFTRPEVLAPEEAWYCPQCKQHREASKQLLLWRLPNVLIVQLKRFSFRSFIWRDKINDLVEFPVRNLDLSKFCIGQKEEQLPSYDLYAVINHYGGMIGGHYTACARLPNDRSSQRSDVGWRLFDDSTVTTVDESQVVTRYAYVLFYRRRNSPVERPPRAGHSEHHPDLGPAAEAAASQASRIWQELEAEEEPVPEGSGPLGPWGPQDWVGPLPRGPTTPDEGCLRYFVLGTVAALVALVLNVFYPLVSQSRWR
Outline: as §1

[3] = target: USP24 (UniProt Q9UPU5)
Sequence of USP24 (Q9UPU5 whole entry): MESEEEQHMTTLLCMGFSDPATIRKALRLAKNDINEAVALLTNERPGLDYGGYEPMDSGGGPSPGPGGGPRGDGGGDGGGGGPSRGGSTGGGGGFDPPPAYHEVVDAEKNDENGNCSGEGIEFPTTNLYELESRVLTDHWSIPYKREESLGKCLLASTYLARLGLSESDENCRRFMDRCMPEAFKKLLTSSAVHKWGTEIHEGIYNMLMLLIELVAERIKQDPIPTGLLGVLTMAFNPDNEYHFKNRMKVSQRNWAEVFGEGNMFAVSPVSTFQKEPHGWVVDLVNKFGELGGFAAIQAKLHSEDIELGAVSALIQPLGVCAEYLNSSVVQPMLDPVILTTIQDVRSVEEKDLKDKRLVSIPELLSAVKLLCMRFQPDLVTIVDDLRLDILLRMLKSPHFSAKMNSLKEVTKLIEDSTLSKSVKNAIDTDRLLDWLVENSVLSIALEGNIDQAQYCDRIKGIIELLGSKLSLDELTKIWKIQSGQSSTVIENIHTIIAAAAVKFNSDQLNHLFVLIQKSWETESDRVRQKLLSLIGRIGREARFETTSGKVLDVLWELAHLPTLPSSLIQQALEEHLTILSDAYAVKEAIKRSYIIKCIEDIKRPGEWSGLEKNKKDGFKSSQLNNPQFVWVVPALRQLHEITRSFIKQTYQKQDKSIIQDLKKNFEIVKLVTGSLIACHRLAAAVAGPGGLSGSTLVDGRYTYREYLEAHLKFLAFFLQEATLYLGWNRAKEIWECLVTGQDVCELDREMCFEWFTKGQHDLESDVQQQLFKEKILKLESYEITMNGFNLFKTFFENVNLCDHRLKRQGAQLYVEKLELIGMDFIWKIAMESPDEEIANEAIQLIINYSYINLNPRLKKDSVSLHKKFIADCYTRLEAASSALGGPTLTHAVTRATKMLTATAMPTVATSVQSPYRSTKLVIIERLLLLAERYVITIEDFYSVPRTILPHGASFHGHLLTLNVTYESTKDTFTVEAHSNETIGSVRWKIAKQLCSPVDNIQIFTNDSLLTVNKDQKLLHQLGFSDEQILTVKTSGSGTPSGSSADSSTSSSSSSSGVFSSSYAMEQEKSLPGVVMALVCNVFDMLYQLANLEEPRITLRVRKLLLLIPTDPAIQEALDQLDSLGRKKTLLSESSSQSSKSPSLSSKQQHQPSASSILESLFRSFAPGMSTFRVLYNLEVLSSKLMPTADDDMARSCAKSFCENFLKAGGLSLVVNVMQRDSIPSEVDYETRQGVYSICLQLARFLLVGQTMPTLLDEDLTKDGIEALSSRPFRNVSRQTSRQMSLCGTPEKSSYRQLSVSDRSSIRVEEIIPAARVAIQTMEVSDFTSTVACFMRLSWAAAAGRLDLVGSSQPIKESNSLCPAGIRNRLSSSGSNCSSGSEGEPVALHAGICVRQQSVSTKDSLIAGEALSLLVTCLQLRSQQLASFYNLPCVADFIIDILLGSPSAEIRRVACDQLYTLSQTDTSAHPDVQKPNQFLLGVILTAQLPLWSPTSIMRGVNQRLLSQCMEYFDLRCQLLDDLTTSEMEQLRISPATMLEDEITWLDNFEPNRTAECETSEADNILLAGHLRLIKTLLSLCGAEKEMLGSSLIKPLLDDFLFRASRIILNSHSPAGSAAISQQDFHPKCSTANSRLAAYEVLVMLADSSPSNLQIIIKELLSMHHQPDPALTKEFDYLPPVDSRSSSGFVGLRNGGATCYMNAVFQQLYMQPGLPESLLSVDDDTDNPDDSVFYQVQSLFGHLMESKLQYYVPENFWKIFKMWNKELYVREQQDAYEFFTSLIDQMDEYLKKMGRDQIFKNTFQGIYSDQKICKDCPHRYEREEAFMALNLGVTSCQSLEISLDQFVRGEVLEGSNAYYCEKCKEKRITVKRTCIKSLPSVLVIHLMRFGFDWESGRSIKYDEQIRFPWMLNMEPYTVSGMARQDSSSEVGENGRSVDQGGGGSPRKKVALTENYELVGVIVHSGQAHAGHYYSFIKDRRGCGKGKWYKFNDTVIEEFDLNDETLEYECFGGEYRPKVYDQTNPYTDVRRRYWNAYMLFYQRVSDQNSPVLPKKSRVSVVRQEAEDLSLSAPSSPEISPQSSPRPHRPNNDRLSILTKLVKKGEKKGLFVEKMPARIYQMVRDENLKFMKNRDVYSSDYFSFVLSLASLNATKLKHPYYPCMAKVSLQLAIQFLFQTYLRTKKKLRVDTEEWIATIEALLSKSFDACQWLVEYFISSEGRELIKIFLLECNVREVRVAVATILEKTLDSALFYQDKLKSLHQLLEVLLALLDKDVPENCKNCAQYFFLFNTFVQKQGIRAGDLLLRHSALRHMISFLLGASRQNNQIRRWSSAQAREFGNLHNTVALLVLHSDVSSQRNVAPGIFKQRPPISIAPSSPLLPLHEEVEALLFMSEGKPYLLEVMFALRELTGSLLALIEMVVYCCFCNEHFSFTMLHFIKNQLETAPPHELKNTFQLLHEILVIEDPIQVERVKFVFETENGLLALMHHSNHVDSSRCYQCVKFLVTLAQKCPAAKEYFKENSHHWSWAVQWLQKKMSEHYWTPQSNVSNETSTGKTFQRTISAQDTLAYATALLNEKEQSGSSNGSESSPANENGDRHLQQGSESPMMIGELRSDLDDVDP
Outline: as §1

[4] = target: T2, USP25 (UniProt Q9UHP3)
T2 sequence (whole entry): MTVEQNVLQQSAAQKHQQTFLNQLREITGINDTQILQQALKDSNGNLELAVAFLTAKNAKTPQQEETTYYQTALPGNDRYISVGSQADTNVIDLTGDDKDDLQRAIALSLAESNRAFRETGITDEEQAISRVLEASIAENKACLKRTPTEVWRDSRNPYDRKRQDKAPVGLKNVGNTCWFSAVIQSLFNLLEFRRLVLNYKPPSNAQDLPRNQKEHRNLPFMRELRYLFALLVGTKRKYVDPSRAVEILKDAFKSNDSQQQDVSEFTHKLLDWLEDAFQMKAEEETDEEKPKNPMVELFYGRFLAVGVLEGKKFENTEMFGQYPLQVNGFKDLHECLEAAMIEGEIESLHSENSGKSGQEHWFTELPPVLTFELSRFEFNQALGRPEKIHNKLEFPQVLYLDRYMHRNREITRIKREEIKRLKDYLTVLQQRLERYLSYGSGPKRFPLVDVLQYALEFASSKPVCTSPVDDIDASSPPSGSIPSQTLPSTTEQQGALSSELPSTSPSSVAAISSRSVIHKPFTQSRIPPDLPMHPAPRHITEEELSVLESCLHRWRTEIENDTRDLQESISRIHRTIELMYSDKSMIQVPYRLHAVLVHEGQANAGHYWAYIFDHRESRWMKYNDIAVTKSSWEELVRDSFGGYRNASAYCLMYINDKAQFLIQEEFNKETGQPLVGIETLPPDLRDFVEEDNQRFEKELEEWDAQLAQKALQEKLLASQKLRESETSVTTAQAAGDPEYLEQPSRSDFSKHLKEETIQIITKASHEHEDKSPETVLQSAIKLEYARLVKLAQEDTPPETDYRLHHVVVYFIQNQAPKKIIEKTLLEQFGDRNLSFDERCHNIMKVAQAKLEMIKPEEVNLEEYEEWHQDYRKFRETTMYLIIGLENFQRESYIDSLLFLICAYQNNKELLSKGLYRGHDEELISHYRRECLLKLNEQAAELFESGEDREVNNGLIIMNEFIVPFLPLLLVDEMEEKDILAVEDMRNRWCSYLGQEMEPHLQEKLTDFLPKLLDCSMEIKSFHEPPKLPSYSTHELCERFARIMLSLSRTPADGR
Outline: as §1

[5] = target: T3, USP28 (UniProt Q96RU2)
T3 sequence (whole entry): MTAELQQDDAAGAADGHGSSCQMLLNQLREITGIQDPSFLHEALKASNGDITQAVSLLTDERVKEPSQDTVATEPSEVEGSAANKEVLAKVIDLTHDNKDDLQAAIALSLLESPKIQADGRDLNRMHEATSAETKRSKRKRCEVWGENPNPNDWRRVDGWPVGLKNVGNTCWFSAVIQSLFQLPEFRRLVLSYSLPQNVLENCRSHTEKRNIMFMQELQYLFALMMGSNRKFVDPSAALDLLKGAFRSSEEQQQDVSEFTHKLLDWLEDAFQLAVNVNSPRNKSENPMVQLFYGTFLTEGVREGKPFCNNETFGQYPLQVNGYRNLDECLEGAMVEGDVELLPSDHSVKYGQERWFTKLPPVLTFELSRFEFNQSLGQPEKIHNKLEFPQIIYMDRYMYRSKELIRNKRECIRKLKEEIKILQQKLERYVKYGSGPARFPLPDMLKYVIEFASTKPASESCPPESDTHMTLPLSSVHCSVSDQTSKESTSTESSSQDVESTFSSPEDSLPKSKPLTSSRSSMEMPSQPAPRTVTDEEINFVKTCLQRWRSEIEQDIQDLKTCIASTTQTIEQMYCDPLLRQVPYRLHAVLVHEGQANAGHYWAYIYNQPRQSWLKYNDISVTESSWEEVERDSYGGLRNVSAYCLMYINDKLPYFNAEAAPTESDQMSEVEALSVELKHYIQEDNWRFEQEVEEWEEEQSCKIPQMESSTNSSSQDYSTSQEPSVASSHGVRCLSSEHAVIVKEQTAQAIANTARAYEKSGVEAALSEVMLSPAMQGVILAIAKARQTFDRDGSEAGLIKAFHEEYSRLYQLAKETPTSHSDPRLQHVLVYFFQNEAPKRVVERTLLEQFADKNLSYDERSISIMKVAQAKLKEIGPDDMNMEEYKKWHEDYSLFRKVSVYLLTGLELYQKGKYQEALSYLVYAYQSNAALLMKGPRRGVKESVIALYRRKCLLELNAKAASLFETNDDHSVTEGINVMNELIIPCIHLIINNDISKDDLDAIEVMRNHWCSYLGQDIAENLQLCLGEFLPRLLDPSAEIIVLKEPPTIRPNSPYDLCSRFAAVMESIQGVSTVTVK
Outline: as §1

Measured: log2 ratio of Biotin-Ahx-Ub-VS probe labelling

O=C(CCl)N1CCC(C(=O)N2CCCCCC2)CC1
inactive: [1] -0.164 | [2] -0.129 | [3] -0.141 | [4] -0.0854 | [5] -0.307
